Inconclusive results are not listed. Calls of active or inactive are those of the source. Rule for the calls: active = hit-call score of the fitted dose curve at least 0.9, where 1 is the maximum; inconclusive = response in the unintended direction; inactive = score below 0.9.
assay: CCTE_Mundy_HCI_iCellGluta_NOG_NeuronCount: CCTE's Neurite Outgrowth Assay in iCellGluta cells for Neuron Count, Mundy Lab (AID 2284340);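 note: cells fixed about 48 h after compound addition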
Procedure: CCTE_Mundy_HCI_iCellGluta_NOG is a multiplexed, cell-based-readout assay that uses iCell GlutaNeurons from FUJIFILM Cellular Dynamics, Inc. (FCDI), human glutamatergic enriched neurons derived from induced pluripotent stem (iPS) cells, with measurements taken at 50.33 hours after chemical dosing in a microplate: 96-well plate.CCTE_Mundy_HCI_iCellGluta_NOG_NeuronCount is one of four components of the CCTE_Mundy_HCI_iCellGluta_NOG assay. It measures cell viability related to number of neurons using High Content Imaging of fluorescently labelled markers.Data from the assay component CCTE_Mundy_HCI_iCellGluta_NOG_NeuronCount was analyzed at the endpoint CCTE_Mundy_HCI_iCellGluta_NOG_NeuronCount in the positive analysis fitting direction relative to DMSO as the negative control and baseline of activity. Using a type of viability reporter, loss-of-signal activity can be used to understand developmental effects.
Exposure starts 2 hours post-plating by adding 10 ul of the working solution to 90 ul of media in the wells for a 1/10 dilution. Forty-eight hours after chemical treatment cells are fixed by direct addition of 100 ul of warm (37C) Dulbecco's phosphate buffered saline (DPBS) fixative solution containing 8% paraformaldehyde, 8% sucrose, and 0.1% of 3 mg/ml Hoechst 33342 into each well. Primary antibodies are prepared by dilution in Immunocytochemical Staining Buffer (ISB), 10X Dulbecco's PBS, 0.1% Saponin, 5% Bovine Serum Albumin, 0.5% NaN3 (Sodium Azide) and betaIII-tubulin (rabbit anti-betaIII-tubulin, 1:800) followed by Alexa Fluor-488 secondary (1:500) to label neuronal cell bodies and neurites. A Cellomics ArrayScan VTi HCS Reader is used for automated image acquisition and analysis of neurite outgrowth.

Structure (SMILES)	outcome	AC50
CCc1ccccc1	inactive	
CC(CNC(=S)[S-])NC(=S)[S-].[Zn+2] (configuration not stated)		12.7 µM (active)
CC(C)O	inactive	
C[C@@H]1CC[C@@H](C(C)(C)O)[C@H](O)C1	inactive	
CCCCCC=C(C)C(CC)CCO (configuration not stated)	inactive	
CC(C)c1nn(C(=O)NC(C)(C)C)c(=O)n1N	inactive	
CC(=O)N[C@@H](CC(=O)O)C(=O)O	inactive	
BrC1CC(Br)CC(Br)CC(Br)CC(Br)CC(Br)C1 (configuration not stated)		4.56 µM (active)
C[C@@H]1CCO[C@H]2Cn3cc(C(=O)NCc4ccc(F)cc4F)c(=O)c(O)c3C(=O)N12	inactive	
CCCCCC(C)(CC)C(=O)NC (configuration not stated)	inactive	
Cc1[nH]n(C)c(=O)c1C(=O)c1ccc(C(F)(F)F)cc1S(C)(=O)=O	inactive	
O=C1CC2(CCCC2)CC(=O)N1CCCCN1CCN(c2ncccn2)CC1	inactive	

— PubChem BioAssay (EPA / NIEHS)
